# The supplement of paper PMC8699584
# Structures can show the parent of a compound that is named as a salt. ± gives the standard deviation of the averaged measurements.
# Test system: Mv4-11
# Assay: cell viability relative to DMSO control (bortezomib = 0%); higher = less growth inhibition
# Details: 10 nM; 72 h
# Method in brief: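 Each plate's values were converted to percentages by linear regression, taking DMSO-treated cells as 100% and positive-control-treated cells as 0%. These plates were 384-well plates of 679 approved and investigational compounds at a single 10 nM dose, onto which acute myeloid leukemia cells were dispensed at 1000 cells per well in 50 µL for 72 h, in duplicate. Cell viability came from CellTiter-Glo luminescence on an EnVision reader.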
row,Compound,cell viability [%]
1,CNC(=O)c1ccccc1Sc1ccc2c(/C=C/c3ccccn3)n[nH]c2c1 [Axitinib],118 ± 10
2,O=C(NCc1cccc(O)c1)Nc1nc(-c2ccncc2)cs1,121 ± 9
3,O=c1cc(-c2ccc(O)cc2)oc2cc(O)cc(O)c12 [Apigenin],95.3 ± 2.3
4,Brc1c(Br)c(Br)c2n[nH]nc2c1Br,97.11 ± 0.32
5,COc1cc(OC)c(/C=C/S(=O)(=O)Cc2ccc(OC)c(OP(=O)(O)O)c2)c(OC)c1 [Briciclib],106 ± 11
6,COc1cc2ncnc(Nc3cccc(Cl)c3)c2cc1OC,108 ± 7.1
7,CC(C)(C)Cn1c(N)nc2ccc(-c3[nH]c(C(C)(C)C)nc3-c3ccc(F)cc3)nc21,84.9 ± 21
8,C[C@H](NC(=O)/C(C#N)=C/c1cccc(Br)n1)c1ccccc1,99.3 ± 5.6
9,CC(C)c1ccc2c(c1)CC[C@H]1[C@](C)(CN)CCC[C@]21C [Leelamine],101 ± 9.8
10,CN1CCN(S(=O)(=O)c2ccc(-c3cnc(N)c(C(=O)Nc4cccnc4)n3)cc2)CC1,100 ± 0.48
11,C#Cc1cccc(Nc2ncnc3cc(OCCOC)c(OCCOC)cc23)c1 [Erlotinib hydrochloride],121 ± 20
12,Oc1cc(-c2nc(-c3ccccc3)[nH]c2-c2ccncc2)ccc1Cl,105 ± 3.6
13,N#CC(c1ccnc(OCc2ccc(CN3CCOCC3)cc2)n1)c1nc2ccccc2s1 (stereo not given),109 ± 11
14,CC(=O)Nc1nc(C)c(-c2ccc(Cl)c(S(=O)(=O)NCCO)c2)s1,97.8 ± 21
15,COC(=O)c1ccc2c(c1)NC(=O)/C2=C(\Nc1ccc(N(C)C(=O)CN2CCN(C)CC2)cc1)c1ccccc1 [Nintedanib (BIBF 1120)],113 ± 5.7
16,Cc1nc(Nc2ncc(C(=O)Nc3c(C)cccc3Cl)s2)cc(N2CCN(CCO)CC2)n1 [Dasatinib],114 ± 2.2
17,Oc1cccc(Nc2ncc(F)c(Nc3cccc(O)c3)n2)c1,96.5 ± 16
18,CCCCC/C=C\C/C=C\C/C=C\C/C=C\CCCC(=O)NC[C@]1(C)CCC[C@]2(C)c3ccc(C(C)C)cc3CC[C@@H]12 [Arachidonic Acid Leelamide],112 ± 1.2
19,COc1cc2ncnc(Sc3nnc(C)s3)c2cc1OC,115 ± 14
20,O=C1NC(=O)C(c2cnc3ccccn23)=C1c1cn2c3c(cc(F)cc13)CN(C(=O)N1CCCCC1)CC2,89.9 ± 4.6

row,Compound,cell viability [%]
1,CN1C(=O)C(c2c[nH]c3ccccc23)=C(c2c[nH]c3ccccc23)C1=O [Bisindolylmaleimide V],113 ± 9.1
2,CN1CCC(CNc2ccc3ncc(-c4cccc(OC(F)(F)F)c4)n3n2)CC1 [SGI-1776 free base],97.7 ± 14
3,COc1cc2nccc(Oc3ccc(NC(=O)C4(C(=O)Nc5ccc(F)cc5)CC4)cc3)c2cc1OC [XL184(Cabozantinib malate)],42 ± 6.5
4,CNC(=O)c1ccccc1Nc1nc(Nc2ccc(N3CCOCC3)cc2OC)ncc1Cl,109 ± 5.5
5,Cc1cnc(NC(=O)Nc2cc(Br)c(C)cc2OC[C@@H]2CNCCO2)cn1,109 ± 8.1
6,O=C(O)c1cc(NCc2cc(O)ccc2O)ccc1O [Lavendustin C],104 ± 1.9
7,CN(c1ccccc1CNc1nc(Nc2ccc3c(c2)CC(=O)N3)ncc1C(F)(F)F)S(C)(=O)=O,96.4 ± 15
8,CO[C@@H]1[C@H](N(C)C(=O)c2ccccc2)C[C@H]2O[C@]1(C)n1c3ccccc3c3c4c(c5c6ccccc6n2c5c31)C(=O)NC4,87.82 ± 0.66
9,O=C1NCCCc2c1oc1ccc(O)cc21,104 ± 3.1
10,O=C(NCCO)c1cccc(-c2cc(Nc3ccc(OC(F)(F)F)cc3)ncn2)c1,107 ± 3.3
11,COc1cc(N2CCN(C)CC2)ccc1Nc1nccc(-c2cn(C)c3cnccc23)n1,117 ± 7
12,O=C(Nc1cc(Oc2cc(F)c(NC(=O)C3(C(=O)Nc4ccc(F)cc4)CC3)cc2F)ccn1)C1CC1 [Altiratinib(DCC2701)],120 ± 8.4
13,Cc1ncc(CCCN(C)C)cc1Nc1ncc2c(n1)-c1ccc(C(F)(F)F)cc1NC(=S)C2,108 ± 7.1
14,Nc1nc(N)c2nc(-c3cccc(O)c3)c(-c3cccc(O)c3)nc2n1,120 ± 11
15,"CCCCCCCCCCCCC/C=C/[C@@H](O)[C@H](CO)N(C)C [N,N-Dimethylsphingosine]",115 ± 6.7
16,CCCCCCCCCC(=O)CC(O)S(=O)(=O)O (stereo not given) [Sodium houttuyfonate],106 ± 1.1
17,C[C@@H]1O[C@@H](Oc2c(-c3cc(O)c(O)c(O)c3)oc3cc(O)cc(O)c3c2=O)[C@H](O)[C@H](O)[C@H]1O [Myricetrin],112 ± 35
18,OCCn1cc(-c2cnc3nnn(Cc4ccc5ncccc5c4)c3n2)cn1,112 ± 8.7
19,COc1cc2ncnc(Oc3cccc(NC(=O)Nc4cc(C(C)(C)C(F)(F)F)on4)c3)c2cc1OC,113 ± 17
20,C=CC(=O)N1CCC[C@@H](n2nc(-c3ccc(Oc4ccccc4)cc3)c3c(N)ncnc32)C1,93.2 ± 4.6
